The nature of experiment [1]: NCI Yeast Anticancer Drug Screen. Data for the rad50 strain (AID 155).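 Note: 0% = growth of vehicle-only cultures of the same strain.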 The following applies: S. cerevisiae rad50 strain growth inhibition, active compounds read high. In a few lines: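 Vehicle-treated cultures provide the reference for the growth inhibition reported for compound-exposed, repair-deficient yeast.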
Experiment [2] can be described thus: NCI Yeast Anticancer Drug Screen. Data for the mec2-1 strain (AID 157). The following applies: S. cerevisiae mec2-1 strain, active compounds read high. In a few lines:
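Vehicle-treated cultures served as reference for growth inhibition of compound-exposed mec2-1 yeast.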

The nature of experiment [3]: NCI Yeast Anticancer Drug Screen. Data for the sgs1 mgt1 strain (AID 161).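 Note: 0% = growth of cultures given vehicle only.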 The settings on record: S. cerevisiae sgs1 mgt1 strain, active compounds read high. The method, boiled down: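 Inhibition of yeast growth, normalised to vehicle-treated controls, is reported for a strain bearing genetic alterations in DNA damage repair.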
A short description of experiment [4]: NCI Yeast Anticancer Drug Screen. Data for the cln2 rad14 strain (AID 165).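 Note: 0% = growth equal to vehicle treated cultures.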 The settings on record: S. cerevisiae cln2 rad14 strain, active compounds read high. The method, boiled down: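 Each compound was tested on cln2 rad14 yeast. Inhibition of growth was calculated against vehicle-exposed controls.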
A short description of experiment [5]: NCI Yeast Anticancer Drug Screen. Data for the bub3 strain (AID 167). The settings on record: S. cerevisiae bub3 mutant strain, active compounds read high. In a few lines:
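Mutant yeast screening strain plus compound; vehicle-treated cultures serve as the 0% inhibition reference.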

Experiment [6] in a line: NCI Yeast Anticancer Drug Screen. Data for the mlh1 rad18 strain (AID 175). The following applies: S. cerevisiae mlh1 rad18 strain growth inhibition, active compounds read high. The method, boiled down:
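Vehicle-treated cultures served as the reference for growth inhibition in a yeast strain carrying DNA damage repair alterations exposed to each compound.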

Where [7] appears, read: at 5.0 µM (retest, dose inferred, filed as 0.5).
The mark [8] stands for this setting: at 50.0 µM (retest, dose inferred, filed as 5.0).

The panel holds about 79,000 compounds, 15% with a hit somewhere; the sample as a whole holds those more often. Unmarked numbers belong to inactive results. Active and inactive are the calls of the source. Cut-off read from the data, not from the text of the source: active = growth inhibition above about 70%; inactive = the rest.

For nine molecules, growth inhibition results are on record in PubChem BioAssay (NCI).

For `Cc1occc1C(=S)Nc1ccc(Cl)c(C(=O)OC(C)C2CC2)c1` (configuration not stated), the growth inhibition in experiment [1] (setting [7]) was 9%; in experiment [1] (setting [8]), 59%; in experiment [1] (at 50.0 µM), 58.1%; in experiment [2] (setting [7]), 16%; in experiment [2] (setting [8]) it was 48%; in experiment [2] (at 50.0 µM), 39.9%. For the same molecule, the growth inhibition was -1% in experiment [3] (setting [7]); 46% in experiment [3] (setting [8]); 78.8% (active) in experiment [3] (at 50.0 µM); -5% in experiment [4] (setting [7]); 51% in experiment [4] (setting [8]); 81.5% (active) in experiment [4] (at 50.0 µM). For the same molecule, the growth inhibition in experiment [5] (setting [7]) was 6%; in experiment [5] (setting [8]) it was 56%; in experiment [5] (at 50.0 µM), 77.1% (active); in experiment [6] (setting [7]), 12%; in experiment [6] (setting [8]) it was 76% (active); in experiment [6] (at 50.0 µM), 63.5%.

With `CCN(CC)CCOC(=O)c1ccc(N=Nc2cc(Cl)c(C)cc2O)cc1`, the growth inhibition in experiment [1] (setting [7]) was 26%; in experiment [1] (setting [8]), 98% (active); in experiment [1] (at 50.0 µM) it was 99.3% (active); in experiment [2] (setting [7]) it was 29%; in experiment [2] (setting [8]) it was 99% (active); in experiment [2] (at 50.0 µM), 99.2% (active). Also, the growth inhibition in experiment [3] (setting [7]) was 55%; in experiment [3] (setting [8]), 99% (active); in experiment [3] (at 50.0 µM), 95.2% (active); in experiment [4] (setting [7]) it was 13%; in experiment [4] (setting [8]), 98% (active); in experiment [4] (at 50.0 µM), 99% (active). Besides, the growth inhibition in experiment [5] (setting [7]) is 58%; in experiment [5] (setting [8]), 99% (active); in experiment [5] (at 50.0 µM), 99.1% (active); in experiment [6] (setting [7]), 28%; in experiment [6] (setting [8]), 99% (active); in experiment [6] (at 50.0 µM), 99.1% (active).

On to `Clc1ccc2nc3c(c(N4CCOCC4)c2c1)CCCC3`, for which the growth inhibition was 94% (active) in experiment [1] (setting [7]); 97% (active) in experiment [1] (setting [8]); 99% (active) in experiment [1] (at 50.0 µM); 92% (active) in experiment [2] (setting [7]); 99% (active) in experiment [2] (setting [8]); 99.3% (active) in experiment [2] (at 50.0 µM). The growth inhibition is 94% (active) in experiment [3] (setting [7]); 98% (active) in experiment [3] (setting [8]); 99.2% (active) in experiment [3] (at 50.0 µM); 80% (active) in experiment [4] (setting [7]); 99% (active) in experiment [4] (setting [8]); 98.9% (active) in experiment [4] (at 50.0 µM). The growth inhibition in experiment [5] (setting [7]) was 53%; in experiment [5] (setting [8]), 98% (active); in experiment [5] (at 50.0 µM), 99.5% (active); in experiment [6] (setting [7]) it was 96% (active); in experiment [6] (setting [8]) it was 98% (active); in experiment [6] (at 50.0 µM) it was 99.2% (active).

As for `Cc1c2ccncc2cc2c3ccccc3n(C)c12`, the growth inhibition in experiment [1] (setting [7]) is -23%; in experiment [1] (setting [8]), 97% (active); in experiment [1] (at 50.0 µM), 99% (active); in experiment [2] (setting [7]), -58%; in experiment [2] (setting [8]), 97% (active); in experiment [2] (at 50.0 µM) it was 98.7% (active). In addition, the growth inhibition in experiment [3] (setting [7]) was -45%; in experiment [3] (setting [8]) it was 97% (active); in experiment [3] (at 50.0 µM), 98.7% (active); in experiment [4] (setting [7]) it was -50%; in experiment [4] (setting [8]), 98% (active); in experiment [4] (at 50.0 µM), 98.2% (active). Further, the growth inhibition in experiment [5] (setting [7]) is -63%; in experiment [5] (setting [8]), 98% (active); in experiment [5] (at 50.0 µM) it was 98.8% (active); in experiment [6] (setting [7]), -95%; in experiment [6] (setting [8]), 97% (active); in experiment [6] (at 50.0 µM), 99.2% (active).

Regarding `CCOC(=O)/C(=C/c1ccc2ccccc2c1)P(=O)(OCC)OCC`, the growth inhibition in experiment [1] (setting [7]) was -17%; in experiment [1] (setting [8]), -15%; in experiment [1] (at 50.0 µM) it was 76.6% (active); in experiment [2] (setting [7]), 6%; in experiment [2] (setting [8]), -13%; in experiment [2] (at 50.0 µM), 69.2%. The growth inhibition in experiment [3] (setting [7]) is -6%; in experiment [3] (setting [8]), -5%; in experiment [3] (at 50.0 µM), 66.8%; in experiment [4] (setting [7]) it was 10%; in experiment [4] (setting [8]) it was 19%; in experiment [4] (at 50.0 µM) it was 71.1% (active). Moreover, the growth inhibition is 16% in experiment [5] (setting [7]); 9% in experiment [5] (setting [8]); 75.5% (active) in experiment [5] (at 50.0 µM); -18% in experiment [6] (setting [7]); -7% in experiment [6] (setting [8]); 58% in experiment [6] (at 50.0 µM).

For `NC(=O)c1nnn(Cc2cc(Cl)c(C(=O)c3ccc(Cl)cc3)c(Cl)c2)c1N`, the growth inhibition in experiment [1] (setting [7]) was 2%; in experiment [1] (setting [8]) it was 98% (active); in experiment [1] (at 50.0 µM) it was 57.2%; in experiment [2] (setting [7]) it was 3%; in experiment [2] (setting [8]) it was 99% (active); in experiment [2] (at 50.0 µM) it was 98.9% (active). The growth inhibition in experiment [3] (setting [7]) was 2%; in experiment [3] (setting [8]), 99% (active); in experiment [3] (at 50.0 µM), 50.3%; in experiment [4] (setting [7]), 1%; in experiment [4] (setting [8]), 98% (active); in experiment [4] (at 50.0 µM) it was 98.6% (active). Further, the growth inhibition is 5% in experiment [5] (setting [7]); 99% (active) in experiment [5] (setting [8]); 98.8% (active) in experiment [5] (at 50.0 µM); 13% in experiment [6] (setting [7]); 94% (active) in experiment [6] (setting [8]); 98.8% (active) in experiment [6] (at 50.0 µM).

For `CCC(CC)COC(=O)c1ccc(O)c(O)c1`, the growth inhibition is -6% in experiment [1] (setting [7]); 91% (active) in experiment [1] (setting [8]); 98.8% (active) in experiment [1] (at 50.0 µM); -5% in experiment [2] (setting [7]); 72% (active) in experiment [2] (setting [8]); 99.2% (active) in experiment [2] (at 50.0 µM). Also, the growth inhibition in experiment [3] (setting [7]) is -2%; in experiment [3] (setting [8]), 91% (active); in experiment [3] (at 50.0 µM) it was 48.1%; in experiment [4] (setting [7]), -14%; in experiment [4] (setting [8]) it was 98% (active); in experiment [4] (at 50.0 µM), 99.1% (active). Also, the growth inhibition is 1% in experiment [5] (setting [7]); 99% (active) in experiment [5] (setting [8]); 99.1% (active) in experiment [5] (at 50.0 µM); -6% in experiment [6] (setting [7]); 99% (active) in experiment [6] (setting [8]); 98.9% (active) in experiment [6] (at 50.0 µM).

For the molecule `CC[N+]1=C(/C=C\c2cc(C)c3cccnc3c2O)C(C)(C)c2ccccc21`, the growth inhibition in experiment [1] (setting [7]) was 0%; in experiment [1] (setting [8]), 98% (active); in experiment [1] (at 50.0 µM) it was 53.9%; in experiment [2] (setting [7]), -2%; in experiment [2] (setting [8]), 98% (active); in experiment [2] (at 50.0 µM), 48.7%. Besides, the growth inhibition was -6% in experiment [3] (setting [7]); 98% (active) in experiment [3] (setting [8]); 48.1% in experiment [3] (at 50.0 µM); -4% in experiment [4] (setting [7]); 98% (active) in experiment [4] (setting [8]); 77% (active) in experiment [4] (at 50.0 µM). For the same molecule, the growth inhibition is -5% in experiment [5] (setting [7]); 98% (active) in experiment [5] (setting [8]); 93.2% (active) in experiment [5] (at 50.0 µM); 0% in experiment [6] (setting [7]); 97% (active) in experiment [6] (setting [8]); 51.7% in experiment [6] (at 50.0 µM).

For `Clc1ccc2oc(N3CCCCC3)nc2c1`, the growth inhibition in experiment [1] (setting [7]) is 4%; in experiment [1] (setting [8]), 7%; in experiment [1] (at 50.0 µM), 98.8% (active); in experiment [2] (setting [7]), -3%; in experiment [2] (setting [8]) it was -3%; in experiment [2] (at 50.0 µM), 99.2% (active). In addition, the growth inhibition in experiment [3] (setting [7]) is 2%; in experiment [3] (setting [8]), 6%; in experiment [3] (at 50.0 µM), 99% (active); in experiment [4] (setting [7]), 2%; in experiment [4] (setting [8]) it was 6%; in experiment [4] (at 50.0 µM) it was 98.2% (active). In addition, the growth inhibition was 8% in experiment [5] (setting [7]); 15% in experiment [5] (setting [8]); 99.2% (active) in experiment [5] (at 50.0 µM); 4% in experiment [6] (setting [7]); 11% in experiment [6] (setting [8]); 98.7% (active) in experiment [6] (at 50.0 µM).
